Assay [1] can be described thus: A CellTox Green Cytotoxicity Assay to monitor cytotoxicity in HEK293 cells - 32 hour (AID 1224881). Further: nearly all actives have a fitted effect of over 40% in size. Further: potency means the concentration at half of the fitted maximal effect. The gist of the method:
(§1)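 Seeding of HEK293 cells together with cytotoxicity dye preceded a 5 h incubation at 37 C/5% CO2. Test compounds in DMSO were then added and fluorescence monitored across 40 h.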

The nature of assay [2]: A CellTox Green Cytotoxicity Assay to monitor cytotoxicity in HepG2 cells - 0 hour (AID 1224882). Further: nearly all actives have a fitted effect of over 35% in size. The gist of the method: (§2)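 Nonlytic assay: viable cells exclude the dye, so fluorescence scales with cell death. HepG2 at 600 cells/well, compounds added after 5 h, signal read across 40 h.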
Assay [3] in a line: A CellTox Green Cytotoxicity Assay to monitor cytotoxicity in HepG2 cells - 32 hour (AID 1224883). Further: nearly all actives have a fitted effect of over 50% in size. Further: potency means the concentration at half of the fitted maximal effect. Put shortly: as §2
Assay [4] in a line: A CellTox Green Cytotoxicity Assay to monitor cytotoxicity in HEK293 cells - 8 hour (AID 1224884). Further: nearly all actives have a fitted effect of over 35% in size. The gist of the method: as §1
A short description of assay [5]: qHTS RealTime-Glo MT Cell Viability Assay in HEK293 cells - 24 hour (AID 1224886). Further: nearly all actives have a fitted effect of over 50% in size. Further: potency means the concentration at half of the fitted maximal effect. The gist of the method:
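Viability tracked continuously by luminescence as live cells reduce a prosubstrate for NanoLuc; HEK293 cells preincubated 5 h, compound-treated at 37 C, and read at 0, 8, 16, 24, 32 and 40 h.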

The nature of assay [6]: qHTS RealTime-Glo MT Cell Viability Assay in HEK293 cells - 8 hour (AID 1224887). Further: nearly all actives have a fitted effect of over 50% in size. Further: potency means the concentration at half of the fitted maximal effect. The gist of the method: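 Tox21 screen in HEK293 using RealTime-Glo MT chemistry, with cells and reagent co-dispensed. Luminescence proportional to viable cell number was captured at intervals during 40 h compound exposure at 37 C.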
Assay [7] is described as follows: qHTS RealTime-Glo MT Cell Viability Assay in HepG2 cells - 0 hour (AID 1224889). Further: nearly all actives have a fitted effect of over 50% in size. Further: potency means the concentration at half of the fitted maximal effect. Put shortly: (§3)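 Viability was tracked continuously by NanoLuc luminescence from prosubstrate reduced by living HepG2 cells, at successive time points over 40 h of compound exposure. Cells with reagent were preincubated 5 h at 37 °C before compound addition.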
Assay [8] is described as follows: qHTS assay to identify small molecule antagonists of the estrogen receptor alpha (ER-alpha) signaling pathway using the BG1 cell line in the presence of 0.1 nM 17-beta-estradiol - cell viability counter screen (AID 1259241). Further: nearly all actives have a fitted effect of over 40% in size. The gist of the method: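 VM7Luc4E2, 4,000 cells/well, phenol red-free medium + 10% charcoal-stripped FBS; 24 hr plating; cpd + 0.1 nM E2 final, 22 hr 37C/5% CO2; CellTiter-Fluor 30 min, fluorescence.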

The target of assay [9] is Androgen receptor (Homo sapiens) (UniProt P10275). Nature of the assay: qHTS assay to identify small molecule antagonists of the androgen receptor (AR) signaling pathway using the MDA cell line in the presence of 0.5 nM R1881 (AID 1259243). Further: nearly all actives have a fitted effect of over 50% in size. Further: potency means the concentration at half of the fitted maximal effect. Put shortly:
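We exposed MDA-kb2 cells to compounds under 0.5 nM R1881 stimulation for 16 hr at 37C and quantified MMTV-driven luciferase by luminescence.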

Assay [10] can be described thus: qHTS assay to identify small molecule phospholipidosis (PLD) inducers (AID 1259344; active means well fitted curve in the direction sought with a large enough effect; an effect the other way counts as inactive or inconclusive). The gist of the method: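 Phospholipidosis is scored by imaging LipidTOX-stained pits in HepG2 cells exposed to compound for 24 h at 37 C; pit counts and integrated intensities per well and per cell serve as outputs.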
The nature of assay [11]: qHTS assay to identify small molecule HDAC inhibitors (AID 1259364).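 Further: wild-type HCT-116 cells with endogenous class I/II HDAC activity; top concentration of the series differs between compounds; nearly all actives have a fitted effect of over 45% in size.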 The gist of the method:
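Relative class I and II HDAC activity is taken from the luminogenic signal in HCT-116 cells, with compound exposure 2 hr and reagent development 30 min at room temperature.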

A short description of assay [12]: qHTS assay to identify small molecule HDAC inhibitors - cell viability counter screen (AID 1259365). The gist of the method: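 Luminescence from CellTiter-Glo, developed 30min at room temperature, reports viability of wild-type HCT-116 cells treated 2hr with compounds at 37 C and 5% CO2 after overnight plating.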
Assay [13] is described as follows: qHTS assay to identify small molecule agonists of the sonic hedgehog signaling (Shh) pathway - cell viability counter screen (AID 1259366). Further: nearly all actives have a fitted effect of over 50% in size. Further: potency means the concentration at half of the fitted maximal effect. The gist of the method: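 Cytotoxicity counter screen run in the same wells as the Shh reporter assay. NIH/3T3 cells carrying a Gli1 response element–driven luciferase were treated with DMSO-dissolved compounds for 24hr, and live-cell protease activity was measured with CellTiter-Fluor.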

Assay [14] in a line: qHTS assay to identify small molecule antagonists of the sonic hedgehog signaling (Shh) pathway - cell viability counter screen (AID 1259367). Further: nearly all actives have a fitted effect of over 55% in size. Further: potency means the concentration at half of the fitted maximal effect. The gist of the method: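 Cells: 3T3 Gli1-Luc, 2,000/well, 4 hr pre-incubation. Compounds in DMSO, then conditioned medium. Incubation 24 hr, 37C, 5% CO2. CellTiter-Fluor at 23 hr, 1 hr, fluorescence.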
A short description of assay [15]: qHTS assay to identify small molecule agonists of the sonic hedgehog signaling (Shh) pathway (AID 1259368; calls by dose curve;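 further: NIH/3T3-derived 3T3Gli1-Luc cells carrying a stable Gli1-driven firefly luciferase reporter; series mostly up to about 92 µM; nearly all actives have a fitted effect of over 15% in size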). Put shortly:
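Mouse fibroblast (NIH/3T3) reporter cells with stably integrated Gli1-Luc were treated 24 hr with compound; firefly luciferase luminescence served as the read-out.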

Assay [16] can be described thus: qHTS RealTime-Glo MT Cell Viability Assay in HepG2 cells - 16 hour (AID 1224885). Further: nearly all actives have a fitted effect of over 50% in size. Put shortly:
as §3

Assay [17] can be described thus: A CellTox Green Cytotoxicity Assay to monitor cytotoxicity in HEK293 cells - 16 hour (AID 1224888). Further: nearly all actives have a fitted effect of over 35% in size. The gist of the method: as §1
Assay [18] is described as follows: A CellTox Green Cytotoxicity Assay to monitor cytotoxicity in HepG2 cells - 8 hour (AID 1224890). Further: nearly all actives have a fitted effect of over 45% in size. The gist of the method:
as §2

Assay [19] in a line: qHTS assay to identify small molecule antagonists of the androgen receptor (AR) signaling pathway using the MDA cell line in the presence of 0.5 nM R1881 - cell viability counter screen (AID 1259242). Further: nearly all actives have a fitted effect of over 45% in size. Put shortly: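 R1881 at 0.5 nM final stimulated MDA-kb2 cells during 16 hr compound treatment at 37C. Cytotoxicity read: CellTiter-Fluor fluorescence after 30 min.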
Assay [20] addresses Estrogen receptor (Homo sapiens) (UniProt P03372). The assay can be described thus: qHTS assay to identify small molecule antagonists of the estrogen receptor alpha (ER-alpha) signaling pathway using the BG1 cell line in the presence of 0.1 nM 17-beta-estradiol (AID 1259244). Further: nearly all actives have a fitted effect of over 50% in size. Further: potency means the concentration at half of the fitted maximal effect. Put shortly: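 VM7Luc4E2; 4xERE-luciferase; 0.1 nM E2 final; 22 h co-incubation, 37C; ONE-Glo luminescence after 30 min at room temperature.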

Values joined by “and” are separate entries in the source; they are usually repeats but may differ in a detail not shown here. Equal entries are not always repeated. Unmarked numbers belong to inactive results. Records with an inconclusive call do not appear. Active and inactive are the calls of the source. Unless noted, the call rests on the fitted dose curve; in most records, active means well fitted curve in the direction sought with a large enough effect in the repeat runs; inconclusive means weak or mixed curves; inactive means no such curve, though single readings can be large; an effect the other way counts as inactive or inconclusive.

Androgen receptor (Homo sapiens), sequence (P10275 whole entry, looked up): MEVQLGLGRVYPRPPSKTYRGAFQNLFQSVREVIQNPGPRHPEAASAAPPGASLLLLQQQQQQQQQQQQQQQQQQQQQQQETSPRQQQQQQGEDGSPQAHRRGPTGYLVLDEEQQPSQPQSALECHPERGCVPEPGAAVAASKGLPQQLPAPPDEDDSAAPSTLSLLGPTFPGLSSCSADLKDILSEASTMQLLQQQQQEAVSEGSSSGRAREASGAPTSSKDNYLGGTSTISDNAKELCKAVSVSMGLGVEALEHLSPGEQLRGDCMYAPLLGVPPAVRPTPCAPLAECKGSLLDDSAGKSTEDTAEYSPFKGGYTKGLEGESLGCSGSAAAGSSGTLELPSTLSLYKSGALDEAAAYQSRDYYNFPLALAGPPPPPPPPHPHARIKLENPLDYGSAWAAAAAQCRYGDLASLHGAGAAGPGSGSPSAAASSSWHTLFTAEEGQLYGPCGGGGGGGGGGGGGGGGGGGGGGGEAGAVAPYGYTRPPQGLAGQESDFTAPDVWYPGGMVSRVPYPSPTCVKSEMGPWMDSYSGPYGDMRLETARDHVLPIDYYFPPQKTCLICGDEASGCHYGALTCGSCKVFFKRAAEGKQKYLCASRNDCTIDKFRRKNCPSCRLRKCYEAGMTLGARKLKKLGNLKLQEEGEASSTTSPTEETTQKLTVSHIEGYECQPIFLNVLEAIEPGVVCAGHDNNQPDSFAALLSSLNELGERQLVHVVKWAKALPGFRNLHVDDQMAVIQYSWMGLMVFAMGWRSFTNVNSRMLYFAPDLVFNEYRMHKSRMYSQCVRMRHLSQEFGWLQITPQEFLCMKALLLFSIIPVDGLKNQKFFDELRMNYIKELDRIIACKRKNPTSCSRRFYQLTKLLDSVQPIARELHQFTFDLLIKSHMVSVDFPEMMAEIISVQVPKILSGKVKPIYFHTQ
Estrogen receptor (Homo sapiens), sequence (P03372 whole entry, looked up): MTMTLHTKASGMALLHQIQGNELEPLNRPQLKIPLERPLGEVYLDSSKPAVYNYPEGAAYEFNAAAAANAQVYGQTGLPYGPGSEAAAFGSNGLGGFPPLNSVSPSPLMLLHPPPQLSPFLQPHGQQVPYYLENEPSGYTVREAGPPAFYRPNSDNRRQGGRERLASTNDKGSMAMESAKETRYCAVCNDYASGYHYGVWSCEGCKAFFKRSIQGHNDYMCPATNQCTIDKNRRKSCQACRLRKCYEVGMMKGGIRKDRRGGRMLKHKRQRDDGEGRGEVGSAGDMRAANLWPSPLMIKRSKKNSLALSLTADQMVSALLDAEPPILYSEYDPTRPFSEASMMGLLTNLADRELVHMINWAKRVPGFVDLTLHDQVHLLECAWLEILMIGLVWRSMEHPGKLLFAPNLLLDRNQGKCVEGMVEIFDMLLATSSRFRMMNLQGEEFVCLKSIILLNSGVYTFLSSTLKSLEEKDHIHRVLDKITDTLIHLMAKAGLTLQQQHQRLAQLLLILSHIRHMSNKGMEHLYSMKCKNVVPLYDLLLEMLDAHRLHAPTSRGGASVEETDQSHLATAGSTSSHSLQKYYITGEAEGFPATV

For `OC(CN1CCC(Cc2ccc(F)cc2)CC1)c1ccc(Cl)cc1` (stereo not drawn), the Potency in [1] is 21.3 µM (active); in assay [3], 23.9 µM (active); in [5], 9.52 µM (active); in assay [6] it was 16.9 µM (active); in assay [9] it was 29.8 µM (active). For the same compound, the Potency result in assay [2], in assay [4], in assay [7], in assay [8], in [10] and in assay [11] was “inactive” throughout. Moreover, the Potency entry in [12], in assay [13] and in assay [14] was “inactive” each time. In addition, in assay [15], the call was inactive.

For `C[C@@H]1C[C@H]2O[C@@]3(O[C@@H]2C(C)(C)O)[C@H](O)[C@@]2(C)[C@@H]4CC[C@H]5C(C)(C)[C@@H](O[C@@H]6OC[C@@H](O)[C@H](O)[C@H]6O)CC[C@@]56C[C@@]46CC[C@]2(C)[C@@H]13`, the Potency entry in assay [1], in assay [2], in [3], in assay [16], in [5] and in [17] was “inactive” each time. Also, the Potency result in assay [18], in assay [8], in assay [19], in assay [9], in [20] and in [11] was “inactive” each time. Also, the Potency entry in assay [12], in [13] and in assay [14] was “inactive” in each case. Moreover, the Potency in assay [7] is 2.16 µM (active). Besides, the compound was called inactive in assay [15].

Regarding `O=C(O)c1nc(Cl)c(Cl)c(Cl)c1Cl`, the Potency result in assay [1], in assay [2], in assay [3], in assay [16], in assay [6] and in [7] was “inactive” each time. Also, the Potency result in assay [18], in assay [8], in [19], in assay [11], in assay [13] and in assay [14] was “inactive” in each case. The compound was classed as inactive in assay [15].

As to `CN(C)C(=O)NC1(c2ccccc2)CCN(CC[C@@]2(c3ccc(F)c(F)c3)CN(C(=O)c3ccccc3)CCO2)CC1`, the Potency entry in assay [1], in [2], in assay [3], in assay [16], in assay [17] and in assay [7] was “inactive” each time. Besides, the Potency result in assay [18], in assay [8], in assay [19], in assay [11] and in [12] was “inactive” in each case. In assay [15], the result was inactive.

Consider `CC(C)(COC(=O)c1ccccc1)COC(=O)c1ccccc1`, for which the Potency result in assay [1], in assay [2], in assay [3], in [16], in assay [17] and in assay [7] was “inactive” in each case. Moreover, the Potency entry in assay [18], in [8], in assay [19], in [11], in assay [12] and in assay [13] was “inactive” throughout. Besides, in [14], the Potency entry is “inactive”. The outcome in assay [15] was inactive.

In the case of `Clc1ccc(Cn2c(CN3CCCC3)nc3ccccc32)cc1`, the Potency result in assay [1], in assay [2], in assay [3], in assay [4], in assay [16] and in assay [7] was “inactive” each time. Further, the Potency entry in [18], in assay [8], in assay [19], in assay [10], in assay [11] and in assay [12] was “inactive” throughout. In addition, the Potency entry in [13] and in assay [14] was “inactive” in each case. Also, in assay [15], the compound was called inactive.

For the compound `Cn1c(=O)cc(Oc2ccc(F)cc2F)c2cnc(NCC(C)(C)O)nc21`, the Potency entry in [1], in assay [2], in assay [3], in assay [16], in assay [6] and in [17] was “inactive” throughout. Moreover, the Potency entry in assay [7], in assay [18], in assay [8], in [19], in [11] and in [12] was “inactive” in each case. In addition, the Potency result in [13] is “inactive”. In addition, the compound was called inactive in [15].

For `C=CC(=O)OCCOCCOCCOCCOC(=O)C=C`, the Potency is 54.4 µM (active) in assay [1]; 39.1 µM (active) and 13.7 µM (active) in assay [3]; 34.8 µM (active) and 30.6 µM (active) in assay [5]; 54.8 µM (active) in assay [20]; 27.4 µM (active) and 21.5 µM (active) in assay [13]; 19.4 µM (active) and 27.1 µM (active) in assay [14]. The Potency result in assay [2], in assay [4], in [17], in [7], in assay [11] and in [12] was “inactive” each time. The compound was called inactive in assay [15].

The record behind these values is PubChem BioAssay (Tox21).
